# Data from paper PMC5700166.
# What was measured:
# Assay in all cases: protein-binding microarray (PBM); PBM: ~300 nM protein, 6 mM HEPES pH 7.8, 80 mM KCl, 0.5 mM EDTA, 0.5 mM EGTA, 6% glycerol, 35 ng/ul poly-dIdC, 1% milk, 1 h, room temperature; Ap Aiptasia and Nv Nematostella (sea anemones) / Co Capsaspora / Aq Amphimedon (sponge) / Dm Drosophila / Hu human; RHD is the Rel homology domain; high values mean tight binding
# Details in all cases: dsDNA, one strand shown
# [1] = biological target: T1, GST-Ap-NF-kB RHD (Exaiptasia pallida (Aiptasia), UniProt A0A913YAJ5 2-422)
# T1 sequence: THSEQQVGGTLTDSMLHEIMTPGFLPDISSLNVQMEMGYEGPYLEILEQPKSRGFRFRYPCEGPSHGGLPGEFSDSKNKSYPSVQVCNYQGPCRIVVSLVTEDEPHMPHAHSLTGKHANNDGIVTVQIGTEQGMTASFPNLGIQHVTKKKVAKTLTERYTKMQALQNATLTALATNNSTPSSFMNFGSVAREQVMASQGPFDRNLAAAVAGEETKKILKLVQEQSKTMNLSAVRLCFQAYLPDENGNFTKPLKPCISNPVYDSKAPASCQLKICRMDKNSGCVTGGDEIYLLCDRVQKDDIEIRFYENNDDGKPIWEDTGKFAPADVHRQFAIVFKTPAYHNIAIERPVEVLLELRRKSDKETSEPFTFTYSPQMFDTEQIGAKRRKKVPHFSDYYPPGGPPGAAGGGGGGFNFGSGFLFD
# [2] = biological target: T2, GST-Nv-NF-kB (Cys allele) (Nematostella vectensis, UniProt E5G601 2-411)
# T2 sequence: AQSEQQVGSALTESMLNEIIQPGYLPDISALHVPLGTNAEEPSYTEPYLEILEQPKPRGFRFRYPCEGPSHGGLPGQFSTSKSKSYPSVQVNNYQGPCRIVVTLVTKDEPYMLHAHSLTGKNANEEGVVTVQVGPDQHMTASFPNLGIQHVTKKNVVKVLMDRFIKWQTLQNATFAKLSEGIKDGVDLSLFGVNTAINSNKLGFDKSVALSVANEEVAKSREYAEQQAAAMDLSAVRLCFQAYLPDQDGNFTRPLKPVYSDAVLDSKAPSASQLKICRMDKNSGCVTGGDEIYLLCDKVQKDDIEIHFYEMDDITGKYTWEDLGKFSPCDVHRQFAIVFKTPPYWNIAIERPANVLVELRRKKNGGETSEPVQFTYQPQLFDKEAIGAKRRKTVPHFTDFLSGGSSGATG
# [3] = biological target: T3, GST-Co-NF-kB (Capsaspora owczarzaki, UniProt F1ARL5 200-546)
# T3 sequence: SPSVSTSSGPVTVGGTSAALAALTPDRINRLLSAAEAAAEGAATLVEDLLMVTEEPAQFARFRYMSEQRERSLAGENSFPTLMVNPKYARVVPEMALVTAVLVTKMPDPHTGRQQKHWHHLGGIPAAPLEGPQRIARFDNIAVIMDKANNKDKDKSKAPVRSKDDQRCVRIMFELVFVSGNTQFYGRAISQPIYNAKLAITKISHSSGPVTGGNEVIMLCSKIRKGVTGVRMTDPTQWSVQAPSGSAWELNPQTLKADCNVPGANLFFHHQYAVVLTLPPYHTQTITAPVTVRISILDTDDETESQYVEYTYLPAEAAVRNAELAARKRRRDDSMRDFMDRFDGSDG
# [4] = biological target: T4, GST-Dm-Relish (Drosophila melanogaster, UniProt Q94527 99-473)
# T4 sequence: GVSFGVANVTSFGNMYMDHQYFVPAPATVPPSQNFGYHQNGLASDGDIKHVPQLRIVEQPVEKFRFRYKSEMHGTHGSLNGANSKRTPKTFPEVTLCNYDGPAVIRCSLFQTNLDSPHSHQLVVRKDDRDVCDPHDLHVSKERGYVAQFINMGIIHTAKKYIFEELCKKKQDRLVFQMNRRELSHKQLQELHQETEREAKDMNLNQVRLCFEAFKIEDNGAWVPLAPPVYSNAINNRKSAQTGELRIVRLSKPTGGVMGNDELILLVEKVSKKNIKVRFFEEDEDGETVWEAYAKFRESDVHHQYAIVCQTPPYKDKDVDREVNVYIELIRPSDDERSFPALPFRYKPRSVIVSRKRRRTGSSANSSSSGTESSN
# [5] = biological target: T5, GST-Aq-NF-kB (Amphimedon queenslandica, UniProt A9Y5G7 2-389)
# T5 sequence: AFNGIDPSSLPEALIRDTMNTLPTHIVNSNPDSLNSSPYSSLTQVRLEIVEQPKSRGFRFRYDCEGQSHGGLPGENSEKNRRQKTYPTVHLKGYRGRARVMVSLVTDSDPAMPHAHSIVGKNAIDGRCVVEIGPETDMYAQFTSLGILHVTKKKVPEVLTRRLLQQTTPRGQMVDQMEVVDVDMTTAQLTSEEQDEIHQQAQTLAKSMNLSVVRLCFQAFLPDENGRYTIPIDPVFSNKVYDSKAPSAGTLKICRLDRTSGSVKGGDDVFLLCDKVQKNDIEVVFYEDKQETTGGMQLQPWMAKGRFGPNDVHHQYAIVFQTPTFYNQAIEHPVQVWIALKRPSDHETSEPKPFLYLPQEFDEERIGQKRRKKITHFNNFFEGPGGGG
Sequence,binding signal [1] [z-score],binding signal [2] [z-score],binding signal [3] [z-score],binding signal [4] [z-score],binding signal [5] [z-score]
CCGATTAACATCAAGGGAATACCTGATGTTAATCGGGTCTTGATTCGCTTGACGCTGCTG,4.61,4.26,2.25,6.28,5.48
CCGATTAACATCAATTACCCCCCTGATGTTAATCGGGTCTTGATTCGCTTGACGCTGCTG,5.96,4.69,6.96,4.49,5.14
CCGATTAACATCAAATTGCCCCCTGATGTTAATCGGGTCTTGATTCGCTTGACGCTGCTG,4.13,3.94,4.71,3.33,4.88
CCGATTAACATCAAAGAAGCCCCTGATGTTAATCGGGTCTTGATTCGCTTGACGCTGCTG,4.38,5.52,1.52,4.39,5.13
CCGATTAACATCAAACAATTCCCTGATGTTAATCGGGTCTTGATTCGCTTGACGCTGCTG,3.25,5.26,3.45,1.6,4.85
CCGATTAACATCAATCTACCCCCTGATGTTAATCGGGTCTTGATTCGCTTGACGCTGCTG,4.86,3.1,7.41,2.3,3.68
CCGATTAACATCAATATTTACCCTGATGTTAATCGGGTCTTGATTCGCTTGACGCTGCTG,1.68,3.08,3.33,1.66,2.34
CCGATTAACATCAGGGGGCAAGATGATGTTAATCGGGTCTTGATTCGCTTGACGCTGCTG,2.07,2.14,2.69,1.01,2.76
CCGATTAACATCACGGGAAGTCCTGATGTTAATCGGGTCTTGATTCGCTTGACGCTGCTG,2.98,3.06,1.33,7.73,6
CCGATTAACATCAAGGGGGTAAATGATGTTAATCGGGTCTTGATTCGCTTGACGCTGCTG,5.28,3.77,6.69,2.72,4.26
CCGATTAACATCACAAACTTCCCTGATGTTAATCGGGTCTTGATTCGCTTGACGCTGCTG,3.81,4.26,2.51,3.48,4.68
CCGATTAACATCAGAATATCCCATGATGTTAATCGGGTCTTGATTCGCTTGACGCTGCTG,2.05,1.17,1.46,1.8,1.86
CCGATTAACATCATCTCCCCCCATGATGTTAATCGGGTCTTGATTCGCTTGACGCTGCTG,4.75,2.53,8,2.29,4.57
CCGATTAACATCAGGGAATATTATGATGTTAATCGGGTCTTGATTCGCTTGACGCTGCTG,5.06,5.86,3.81,3,5.75
